# Assay outcomes as filed in PubChem BioAssay.
# APOBEC3G inh – blocks human APOBEC3G single-stranded DNA deamination; Q9HC16; recombinant A3G, ssDNA deamination FAM/TAMRA fluorescence; inhibition, % at 20 µM; 330,000 compounds, 0.28% hits; AID 493012;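 active means inhibition of at least 40% at 20 µM, with no more than 30% in the related APOBEC3A deaminase screen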
# Target sequence (Q9HC16 whole entry, looked up): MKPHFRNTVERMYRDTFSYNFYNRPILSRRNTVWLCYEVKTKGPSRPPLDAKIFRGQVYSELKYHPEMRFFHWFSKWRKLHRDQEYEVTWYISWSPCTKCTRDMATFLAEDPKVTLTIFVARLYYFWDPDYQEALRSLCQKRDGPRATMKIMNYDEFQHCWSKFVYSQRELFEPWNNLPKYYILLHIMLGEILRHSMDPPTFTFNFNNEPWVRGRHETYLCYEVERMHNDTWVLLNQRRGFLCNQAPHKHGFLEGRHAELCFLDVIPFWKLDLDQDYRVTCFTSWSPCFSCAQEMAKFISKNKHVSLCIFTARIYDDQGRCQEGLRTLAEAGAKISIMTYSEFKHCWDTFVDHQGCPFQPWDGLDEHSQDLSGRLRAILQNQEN
# A3A deaminase – blocks human APOBEC3A ssDNA deamination; P31941; recombinant A3A, FAM/TAMRA ssDNA deamination fluorescence; inhibition, % at 20 µM; 330,000 compounds, 0.41% hits;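 active means at least 40% inhibition at 20 µM here, with at most 30% in a related deaminase screen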
# Target sequence (P31941 whole entry, looked up): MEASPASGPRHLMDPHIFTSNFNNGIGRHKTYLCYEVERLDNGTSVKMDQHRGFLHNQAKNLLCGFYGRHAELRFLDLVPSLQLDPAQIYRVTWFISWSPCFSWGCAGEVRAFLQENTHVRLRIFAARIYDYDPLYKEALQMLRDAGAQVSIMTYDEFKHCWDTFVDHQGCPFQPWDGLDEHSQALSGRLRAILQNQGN
# CR mimetic SO – lowers age-related superoxide in aged yeast cells; S. cerevisiae aged cells, superoxide DHE fluorescence; stronger effect = lower value; superoxide response (% of plate mean), % at 10 µM; AID 2690; 330,000 compounds, 0.18% hits;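 active means superoxide response under a set limit, about three screen SD below normal, cut at about 65% in these data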;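 further: yeast aged for seven days with compound at 30 °C before DHE staining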
# PfGluPho inh – PfG6PD (Plasmodium falciparum) enzyme inhibition | PfGluPho enzyme, NADPH resazurin-diaphorase fluorescence | 350,000 compounds, 0.78% hits | inhibition, % at 20 µM | AID 504690;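 active means inhibition reaching at least a set limit at 20 µM in the primary screen, cut at about 59% in these data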
# PfM18AAP inh – PfM18AAP enzyme inhibition; inhibition, % at 7.35 µM; 290,000 compounds, 1.2% hits; recombinant PfM18AAP, H-Glu-NHMec fluorogenic cleavage; AID 1822;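 active means inhibition above the campaign mean inhibition over all tested compounds plus 3 SD, cut at about 28% in these data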
# PfG6PD confirm – confirmation of Plasmodium falciparum G6PD inhibitors | shares compounds with PfGluPho inh | recombinant PfGluPho, NADPH-diaphorase-resazurin fluorescence | inhibition, % at 20 µM | 2,400 compounds, 34% hits;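 active means inhibition of at least 50% at 20 µM in any single replicate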
# Diaph ctr 10uM – diaphorase inhibition or oxidation at 10 uM NADPH; shares compounds with PfGluPho inh; diaphorase-coupled resazurin reduction, fluorescence, NADPH 10 uM; inhibition, % at 20 µM; 820 compounds, 39% hits; AID 504862;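 active means average inhibition reaching 50% or more with the compound at 20 µM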;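 further: resorufin red fluorescence formed as diaphorase reduces resazurin using NADPH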
# Diaph ctr 30uM – inhibits diaphorase or oxidizes, flagging false PfG6PD hits. shares compounds with PfGluPho inh. Diaphorase/resazurin coupled assay, resorufin fluorescence, 30 uM NADPH. inhibition, % at 20 µM. 820 compounds, 29% hits;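 active means inhibition averaging 50% or more, tested at 20 µM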
# A number is an active result; . = inactive; / = not tested or not shown. In the library only some 2.4% were active in any assay of this set; here they are far more common.
SMILES,APOBEC3G inh,A3A deaminase,CR mimetic SO,PfGluPho inh,PfM18AAP inh,PfG6PD confirm,others
Cc1nc2ccc(NS(=O)(=O)c3ccc(Br)cc3)cc2s1,.,.,.,.,/,/,
Oc1cc(CNCc2ccccc2)c(O)cc1CNCc1ccccc1,/,/,/,70,/,49,Diaph ctr 10uM=.;Diaph ctr 30uM=.
Cn1c(SCc2ccccc2)nnc1-c1ccncc1,.,.,.,.,.,/,
Cn1c2ccccc2c(=O)c2cc(C#Cc3ccc(N)cc3)ccc21,.,.,.,79,.,.,
Cc1cccc(OCC(=O)NCC(=O)N/N=C/c2c(C)[nH]c3ccccc23)c1,.,.,.,63.0,.,.,
Cc1cc(C)cc(NC(=O)CN2CCC(C(=O)c3ccccc3)CC2)c1,.,.,.,.,.,/,
CCCCCC(=O)Nc1sc(C)c(C)c1C#N,.,.,.,.,.,/,
CCOC(=O)c1c(CSCc2ccccc2)oc2ccc(O)c(CN(C)C)c12,.,.,.,59,.,.,
Cn1c2ccccc2c2cc(/C=N/NC(=O)c3cc(O)ccc3O)ccc21,.,.,.,.,.,/,
CC(C)C(=O)N1CCN(c2ccc([N+](=O)[O-])c(NC(C)c3ccccc3)c2)CC1 (stereo unspecified),.,.,.,80.9,.,.,
COc1ccc(C(C)=O)cc1CSc1nc2ccccc2c(=O)n1-c1ccccc1,.,.,.,.,.,/,
CC(C)c1nnc(NC(=O)c2sc3ccccc3c2Cl)s1,.,.,.,64,.,63,Diaph ctr 10uM=.;Diaph ctr 30uM=.
CC(C)c1ccc(NC(=O)CCNC(=O)N2CC(=O)Nc3ccccc32)cc1,.,.,.,.,.,/,
CC(C)Sc1nnc(NC(=O)c2ccc3c(c2)OCO3)s1,.,.,.,100,.,66,Diaph ctr 10uM=59;Diaph ctr 30uM=.
CC(=O)c1ccc(Nc2ccc(-c3ccccc3F)nn2)cc1,.,.,.,79,.,.,
O=C(C1=C[C@H](c2coc3ccccc3c2=O)C[C@H](OCCCCO)O1)N1CCOCC1,.,.,.,.,.,/,
COCCNC(=O)c1cccc(OC2CCN(C(C)COc3ccccc3)CC2)c1 (stereo unspecified),.,.,.,.,.,/,
COc1ccc(S(=O)Cc2ccc(C(=O)NCc3cccc(OC)c3)o2)cc1 (stereo unspecified),.,.,.,.,.,/,
Cc1ccc2occ(/C=N/NC(=O)c3ccncc3)c(=O)c2c1,.,.,.,.,.,/,
COc1ccc(OC)c(/C=N/NC(=O)c2c(C)nc3ccc(C)cn23)c1,.,.,.,62,.,.,
c1ccn2cc(-c3ccc4c(c3)OCCO4)nc2c1,.,.,.,.,.,/,
O=C(CSCc1ccc(Cl)cc1)N/N=C/c1ccccc1,.,.,.,118,.,93,Diaph ctr 10uM=90;Diaph ctr 30uM=80
Cn1nccc1C(=O)Nc1sc2c(c1C(N)=O)CCCC2,.,.,.,.,.,/,
Nc1c(C(=O)OCC2CCCO2)c2nc3ccccc3nc2n1C1CCCC1 (stereo unspecified),.,.,.,.,.,.,
S=C(NCCNC(=S)Nc1ccccc1)Nc1ccccc1,.,.,.,.,.,/,
SMILES,APOBEC3G inh,A3A deaminase,CR mimetic SO,PfGluPho inh,PfM18AAP inh,PfG6PD confirm,others
Cc1ccc2nc(-c3ccc4c(c3)NC(=O)CO4)cn2c1,.,.,.,104,.,.,
O=C(NCc1ccccn1)c1cccc(S(=O)(=O)N2CCCCC2)c1,.,.,.,.,/,/,
NC(=O)CSc1nnc(-c2ccccc2Br)n1-c1cccc(C(F)(F)F)c1,.,.,.,69,.,59,Diaph ctr 10uM=59;Diaph ctr 30uM=55
CN(c1ccc(F)cc1)S(=O)(=O)c1ccc(Cl)c(C(=O)NC2(C)CCS(=O)(=O)C2)c1 (stereo unspecified),.,.,.,.,/,/,
Cc1cccc(N=Cc2cc3c(cc2[N+](=O)[O-])OCO3)c1,.,.,.,.,.,/,
Clc1ccc2nc(-c3ccccc3)cn2c1,.,.,.,64,.,.,
Cc1ccc(S(=O)(=O)N2[C@@H](c3ccc(Br)cc3)C(C(=O)O)=CC[C@H]2c2ccc3c(c2)OCO3)cc1,.,.,.,.,/,/,
COc1ccc(-c2cc(-c3n[nH]c(=S)n3-c3cc(OC)ccc3OC)[nH]n2)cc1,.,.,.,.,.,.,
Cc1ccc(C(=O)N2CCCCC2)cc1S(=O)(=O)N1CCOCC1,.,.,.,.,.,/,
Cc1nc(-c2cc(-c3ccc(Cl)cc3)no2)cs1,.,.,.,.,.,/,
CCOC(=O)Cn1nc(C(F)F)c(Br)c1C,.,.,.,.,.,/,
Clc1ccc(C2=NCCN2)cc1,.,.,.,.,.,/,
O=C1OC2(c3ccccc31)c1ccccc1-c1ccccc12,/,/,/,84,/,.,
O=C(OCCN1CCOCC1)C(c1ccccc1)c1ccccc1,.,.,.,.,.,/,
COc1ccc2ccccc2c1C1CC(=O)N2CN(Cc3ccco3)CSC2=C1C#N (stereo unspecified),.,.,.,68,.,.,
O=C1C(Cl)=C(NCCc2ccccc2)C(=O)c2ccccc21,/,/,/,97,/,80,Diaph ctr 10uM=.;Diaph ctr 30uM=.
CS(=O)(=O)N1CCN(c2ccc(NC(=O)C(c3ccccc3)c3ccccc3)cc2)CC1,.,.,.,.,.,/,
COc1cc(/C=N/n2c(-c3ccccc3)n[nH]c2=S)ccc1O,.,.,.,.,.,/,
Cc1c(C(=O)Nc2nc(-c3ccccn3)cs2)oc2ccccc12,.,.,.,62,/,.,
CCc1nnc(SCC(=O)Nc2ccccc2)n1CC1CCCO1 (stereo unspecified),.,.,.,.,.,/,
CCn1c2ccc(C)cc2c2nnc(NN)nc21,.,.,.,.,.,/,
CN1CCc2c(sc(/N=C/c3c[nH]c4ccccc34)c2C(N)=O)C1,.,.,.,67,.,.,
CCOC(=O)NC(N(O)c1cccc(Cl)c1)C(Cl)(Cl)Cl (stereo unspecified),.,.,.,85.1,31.2,.,
Cc1ccc(Nc2nnc(-c3ccc4c(c3)OCO4)o2)c(C)c1,.,.,.,70,.,.,
Cc1ccc(NC(=O)c2ccc(-n3cccn3)c([N+](=O)[O-])c2)cc1C,.,.,.,77,.,.,
SMILES,APOBEC3G inh,A3A deaminase,CR mimetic SO,PfGluPho inh,PfM18AAP inh,PfG6PD confirm,others
COc1ccccc1Nc1nnc(SCc2cc(=O)n3cc(C)ccc3n2)s1,.,.,.,69,.,.,
CCCOc1ccc2oc(=O)c3c(c2c1)CCCN3C(=O)CN(C)Cc1ccccc1,.,.,.,78,.,.,
O=C(/C=C/c1ccc(O)cc1)c1ccc(NC2=C(N3CCCCC3)C(=O)c3ccccc3C2=O)cc1,.,.,.,71,.,.,
CC(C)c1nnc(NC(=O)c2ccc3c(c2)OCO3)s1,.,.,.,73,.,.,
O=C1C(=C(I)I)c2ccccc2-c2ccccc21,/,/,/,104,/,60,Diaph ctr 10uM=61;Diaph ctr 30uM=70
C=CCN(Cc1cccc(OC)c1OC)C(=O)Oc1ccccc1,.,.,.,.,/,/,
O=C(Cn1cc(C(F)(F)F)cc(Cl)c1=O)NCc1ccc(F)cc1,.,.,.,.,.,/,
CCN1C[C@@H]2[C@@H]3C(=O)N(Cc4ccccc4)C(=O)[C@@H]3[C@](CC)(C1=O)N2C(=O)c1ccc(F)cc1,/,/,/,.,/,/,
